Values joined by “and” are separate entries in the source; they are usually repeats but may differ in a detail not shown here. Identical values can stand only once.
Columns and labels:
Experiment in all cases: growth inhibition (% activity, log2 RLU normalised to DMSO / staurosporine); higher = more growth inhibition
Conditions in all cases: 33 µM
DIPGX29 = system: DIPGX29 (H3.3 K27M diffuse intrinsic pontine glioma line)
Method in brief: (§1)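 pHGG cell lines and H9-derived neural stem cells were grown on Geltrex-coated 384-well plates. Approved drugs were added by pin tool at a single final concentration of about 33 μM, in triplicate, for 7 days at 37 °C, 5% CO2. CellTiter-Glo luminescence was log2-transformed and normalised per plate to % activity between solvent and positive control wells. The growth-inhibition value is the median over replicates.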

DIPGX37 = system: DIPGX37 (H3.3 K27M diffuse intrinsic pontine glioma line)
Method in brief: as §1

DIPGX7 = system: DIPGX7 (H3.3 K27M diffuse intrinsic pontine glioma line)
Method in brief: as §1

DIPGX9 = system: DIPGX9 (diffuse intrinsic pontine glioma line)
Method in brief: as §1

HGGX39 = system: HGGX39 (paediatric high-grade glioma line)
Method in brief: as §1

HGGX6 = system: HGGX6 (H3.3 G34R paediatric high-grade glioma line)
Method in brief: as §1

HNSC = system: HNSC
Method in brief: as §1

SUDIPGIV = system: SUDIPGIV (diffuse intrinsic pontine glioma line)
Method in brief: as §1

SUDIPGVI = system: SUDIPGVI (diffuse intrinsic pontine glioma line)
Method in brief: as §1

SUDIPGXIII = system: SUDIPGXIII (diffuse intrinsic pontine glioma line)
Method in brief: as §1

## NCC1(CC(=O)O)CCCCC1
DIPGX29
  growth inhibition: 2.13% and 0.326%
DIPGX37
  growth inhibition: 4.84% and 0.615%
DIPGX7
  growth inhibition: 3.15% and 1.16%
DIPGX9
  growth inhibition: -0.041% and -0.903%
HGGX39
  growth inhibition: 2.36% and -1.3%
HGGX6
  growth inhibition: 2.04% and -2.75%
HNSC
  growth inhibition: 2.28% and -0.457%
SUDIPGIV
  growth inhibition: 1.22% and -1.85%
SUDIPGVI
  growth inhibition: 2.85% and -1.96%
SUDIPGXIII
  growth inhibition: -1.15% and -0.111%

## CC(O)(CS(=O)(=O)c1ccc(F)cc1)C(=O)Nc1ccc(C#N)c(C(F)(F)F)c1 (stereo not given)
DIPGX29
  growth inhibition: 0.345%
DIPGX37
  growth inhibition: -1.44%
DIPGX7
  growth inhibition: 1.23%
DIPGX9
  growth inhibition: 0.462%
HGGX39
  growth inhibition: 1.55%
HGGX6
  growth inhibition: 0.395%
HNSC
  growth inhibition: -0.177%
SUDIPGIV
  growth inhibition: -0.994%
SUDIPGVI
  growth inhibition: 2.38%
SUDIPGXIII
  growth inhibition: 1.16%

## CC(NC(C)(C)C)C(=O)c1cccc(Cl)c1 (stereo not given)
DIPGX29
  growth inhibition: -0.525%
DIPGX37
  growth inhibition: -0.598%
DIPGX7
  growth inhibition: -1.27%
DIPGX9
  growth inhibition: 0.229%
HGGX39
  growth inhibition: 1.55%
HGGX6
  growth inhibition: 0.445%
HNSC
  growth inhibition: -1.56%
SUDIPGIV
  growth inhibition: 0.0304%
SUDIPGVI
  growth inhibition: -0.145%
SUDIPGXIII
  growth inhibition: 0.264%

## C#C[C@]1(O)C=C[C@H]2[C@@H]3CCC4=CC(=O)CC[C@@H]4[C@H]3CC[C@@]21CC
DIPGX29
  growth inhibition: 1.62%
DIPGX37
  growth inhibition: 0.668%
DIPGX7
  growth inhibition: 0.599%
DIPGX9
  growth inhibition: 1.55%
HGGX39
  growth inhibition: 1.48%
HGGX6
  growth inhibition: 3.32%
HNSC
  growth inhibition: 0.901%
SUDIPGIV
  growth inhibition: 0.673%
SUDIPGVI
  growth inhibition: 1.89%
SUDIPGXIII
  growth inhibition: 0.6%

## C[C@]12CCC(=O)C=C1C=C[C@@H]1[C@@H]2CC[C@@]2(C)[C@H]1CC[C@@]2(O)CCC(=O)O
DIPGX29
  growth inhibition: 0.155%
DIPGX37
  growth inhibition: -0.641%
DIPGX7
  growth inhibition: 2.17%
DIPGX9
  growth inhibition: 1.05%
HGGX39
  growth inhibition: 0.878%
HGGX6
  growth inhibition: -0.966%
HNSC
  growth inhibition: 37.3%
SUDIPGIV
  growth inhibition: -0.186%
SUDIPGVI
  growth inhibition: -0.451%
SUDIPGXIII
  growth inhibition: -0.386%

## CCC1(c2cccc(O)c2)CCCCN(C)C1 (stereo not given)
DIPGX29
  growth inhibition: 0.813%
DIPGX37
  growth inhibition: 0.766%
DIPGX7
  growth inhibition: -0.204%
DIPGX9
  growth inhibition: 0.246%
HGGX39
  growth inhibition: -0.148%
HGGX6
  growth inhibition: -2.47%
HNSC
  growth inhibition: 18.5%
SUDIPGIV
  growth inhibition: -0.915%
SUDIPGVI
  growth inhibition: -3.26%
SUDIPGXIII
  growth inhibition: -1.39%

## C#C[C@]1(O)CC[C@H]2[C@@H]3CCC4=CC(=O)CC[C@]4(C)[C@H]3CC[C@@]21C
DIPGX29
  growth inhibition: 0.66%
DIPGX37
  growth inhibition: 2.06%
DIPGX7
  growth inhibition: 2.92%
DIPGX9
  growth inhibition: 3.05%
HGGX39
  growth inhibition: 1.6%
HGGX6
  growth inhibition: 0.344%
HNSC
  growth inhibition: 5.86%
SUDIPGIV
  growth inhibition: 0.623%
SUDIPGVI
  growth inhibition: 2.6%
SUDIPGXIII
  growth inhibition: 0.296%

## CN(C)[C@@H]1C(=O)C(C(N)=O)=C(O)[C@@]2(O)C(=O)C3=C(O)c4c(O)ccc(Cl)c4[C@@](C)(O)[C@H]3C[C@@H]12
DIPGX29
  growth inhibition: 3.18%
DIPGX37
  growth inhibition: 4.29%
DIPGX7
  growth inhibition: 3.71%
DIPGX9
  growth inhibition: 3.16%
HGGX39
  growth inhibition: 4.59%
HGGX6
  growth inhibition: 3.5%
HNSC
  growth inhibition: 2.92%
SUDIPGIV
  growth inhibition: 2.12%
SUDIPGVI
  growth inhibition: 3.1%
SUDIPGXIII
  growth inhibition: -1.15%

## C[C@@H]1O[C@@H](O[C@H]2C[C@@H](O)[C@]3(CO)[C@H]4[C@H](O)C[C@]5(C)[C@@H](C6=CC(=O)OC6)CC[C@]5(O)[C@@H]4CC[C@]3(O)C2)[C@H](O)[C@H](O)[C@H]1O
DIPGX29
  growth inhibition: 41.5%
DIPGX37
  growth inhibition: 21.1%
DIPGX7
  growth inhibition: 60.7%
DIPGX9
  growth inhibition: 26.1%
HGGX39
  growth inhibition: 54.5%
HGGX6
  growth inhibition: 51.4%
HNSC
  growth inhibition: 59.4%
SUDIPGIV
  growth inhibition: 60.1%
SUDIPGVI
  growth inhibition: 37.7%
SUDIPGXIII
  growth inhibition: 45.3%

## C[C@]12CC[C@H]3[C@@H](CC[C@@]45O[C@@H]4C(O)=C(C#N)C[C@]35C)[C@@H]1CC[C@@H]2O
DIPGX29
  growth inhibition: 0.975%
DIPGX37
  growth inhibition: -2.98%
DIPGX7
  growth inhibition: 3.34%
DIPGX9
  growth inhibition: -0.94%
HGGX39
  growth inhibition: 3.74%
HGGX6
  growth inhibition: 0.2%
HNSC
  growth inhibition: -3.23%
SUDIPGIV
  growth inhibition: -0.766%
SUDIPGVI
  growth inhibition: -0.488%
SUDIPGXIII
  growth inhibition: -1.34%

## Nc1nc(N)nc(NC2CC2)n1
DIPGX29
  growth inhibition: 0.786%
DIPGX37
  growth inhibition: 3.68%
DIPGX7
  growth inhibition: 1.03%
DIPGX9
  growth inhibition: 0.525%
HGGX39
  growth inhibition: 0.614%
HGGX6
  growth inhibition: -0.225%
HNSC
  growth inhibition: 1.21%
SUDIPGIV
  growth inhibition: 1.07%
SUDIPGVI
  growth inhibition: 2.19%
SUDIPGXIII
  growth inhibition: 0.454%

## C[C@]12CC[C@H](O)CC1=CC[C@@H]1[C@@H]2CC[C@]2(C)C(=O)CC[C@@H]12
DIPGX29
  growth inhibition: 2.61%
DIPGX37
  growth inhibition: 1.45%
DIPGX7
  growth inhibition: 2.22%
DIPGX9
  growth inhibition: 1.17%
HGGX39
  growth inhibition: 3.44%
HGGX6
  growth inhibition: 4%
HNSC
  growth inhibition: 3.63%
SUDIPGIV
  growth inhibition: 2.37%
SUDIPGVI
  growth inhibition: 3.47%
SUDIPGXIII
  growth inhibition: 1.67%

## CCC1(C)CC(=O)NC(=O)C1
DIPGX29
  growth inhibition: -3.05%
DIPGX37
  growth inhibition: -2.24%
DIPGX7
  growth inhibition: 4.09%
DIPGX9
  growth inhibition: -2.78%
HGGX39
  growth inhibition: -4.36%
HGGX6
  growth inhibition: -4.73%
HNSC
  growth inhibition: 7%
SUDIPGIV
  growth inhibition: -2.82%
SUDIPGVI
  growth inhibition: -6.09%
SUDIPGXIII
  growth inhibition: -0.846%

## CCN(C)C(=O)Oc1cccc([C@H](C)N(C)C)c1
DIPGX29
  growth inhibition: -0.955%
DIPGX37
  growth inhibition: -0.495%
DIPGX7
  growth inhibition: 1.09%
DIPGX9
  growth inhibition: 0.618%
HGGX39
  growth inhibition: 1.41%
HGGX6
  growth inhibition: 0.109%
HNSC
  growth inhibition: 4.36%
SUDIPGIV
  growth inhibition: -1.75%
SUDIPGVI
  growth inhibition: -2.42%
SUDIPGXIII
  growth inhibition: -0.000881%

## COc1ccc(C(CN(C)C)C2(O)CCCCC2)cc1 (stereo not given)
DIPGX29
  growth inhibition: 1.29%
DIPGX37
  growth inhibition: 1.34%
DIPGX7
  growth inhibition: 1.7%
DIPGX9
  growth inhibition: 0.288%
HGGX39
  growth inhibition: 0.682%
HGGX6
  growth inhibition: -0.233%
HNSC
  growth inhibition: 1.61%
SUDIPGIV
  growth inhibition: 0.0945%
SUDIPGVI
  growth inhibition: -1.13%
SUDIPGXIII
  growth inhibition: -0.0836%

## O=C(O)c1nn(Cc2ccc(Cl)cc2Cl)c2ccccc12
DIPGX29
  growth inhibition: 1.18%
DIPGX37
  growth inhibition: 2.18%
DIPGX7
  growth inhibition: 1.47%
DIPGX9
  growth inhibition: -0.0993%
HGGX39
  growth inhibition: 1.2%
HGGX6
  growth inhibition: -0.667%
HNSC
  growth inhibition: 30.5%
SUDIPGIV
  growth inhibition: 3.06%
SUDIPGVI
  growth inhibition: -3.75%
SUDIPGXIII
  growth inhibition: -0.117%

## O=P1(N(CCCl)CCCl)NCCCO1 (stereo not given)
DIPGX29
  growth inhibition: -1.28%
DIPGX37
  growth inhibition: -0.973%
DIPGX7
  growth inhibition: -2.34%
DIPGX9
  growth inhibition: -0.609%
HGGX39
  growth inhibition: -1.32%
HGGX6
  growth inhibition: -0.517%
HNSC
  growth inhibition: -1.67%
SUDIPGIV
  growth inhibition: -2.17%
SUDIPGVI
  growth inhibition: -1.97%
SUDIPGXIII
  growth inhibition: -0.0596%

## CC(=O)Nc1cc([As](=O)(O)O)ccc1O
DIPGX29
  growth inhibition: -0.747%
DIPGX37
  growth inhibition: 1.33%
DIPGX7
  growth inhibition: -1.33%
DIPGX9
  growth inhibition: -0.567%
HGGX39
  growth inhibition: 0.328%
HGGX6
  growth inhibition: 0.00658%
HNSC
  growth inhibition: -0.382%
SUDIPGIV
  growth inhibition: -1.04%
SUDIPGVI
  growth inhibition: 0.903%
SUDIPGXIII
  growth inhibition: 1.03%

## CN(C)[C@@H]1C(=O)C(C(N)=O)=C(O)[C@@]2(O)C(=O)C3=C(O)c4c(O)cccc4[C@@](C)(O)[C@H]3[C@H](O)[C@@H]12
DIPGX29
  growth inhibition: 0.568% and -1.27%
DIPGX37
  growth inhibition: 1.33% and -2.42%
DIPGX7
  growth inhibition: 0.754% and -1.23%
DIPGX9
  growth inhibition: 1.93% and -1.22%
HGGX39
  growth inhibition: 2.88% and -0.945%
HGGX6
  growth inhibition: 1.26% and -1.1%
HNSC
  growth inhibition: 0.393% and 0.992%
SUDIPGIV
  growth inhibition: 2.12% and -1.5%
SUDIPGVI
  growth inhibition: -1.25% and -0.24%
SUDIPGXIII
  growth inhibition: 1.12% and 0.41%
